# Source: PubChem (National Center for Advancing Translational Sciences (NCATS))
# Rows were chosen to be rich in hits. Some 9.3% of all compounds tested hit in one or more screens of this group.
# FLuc counter = inhibits or activates purified firefly luciferase, miR-21 counter-screen; Potency, µM (titrated, usually from 57.5 µM), without a hit: at the highest dose activity change, negative = inhibition, most hits filed as inhibitors; purified FLuc, Km substrates, luminescence inhibition; AID 588342; 6.9% of 360,000 active; P08659;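 further: plate controls were vehicle for no effect and reference inhibitor for full effect; nearly all actives have a fitted effect of over 55% in size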
# Target sequence (P08659 whole entry, looked up): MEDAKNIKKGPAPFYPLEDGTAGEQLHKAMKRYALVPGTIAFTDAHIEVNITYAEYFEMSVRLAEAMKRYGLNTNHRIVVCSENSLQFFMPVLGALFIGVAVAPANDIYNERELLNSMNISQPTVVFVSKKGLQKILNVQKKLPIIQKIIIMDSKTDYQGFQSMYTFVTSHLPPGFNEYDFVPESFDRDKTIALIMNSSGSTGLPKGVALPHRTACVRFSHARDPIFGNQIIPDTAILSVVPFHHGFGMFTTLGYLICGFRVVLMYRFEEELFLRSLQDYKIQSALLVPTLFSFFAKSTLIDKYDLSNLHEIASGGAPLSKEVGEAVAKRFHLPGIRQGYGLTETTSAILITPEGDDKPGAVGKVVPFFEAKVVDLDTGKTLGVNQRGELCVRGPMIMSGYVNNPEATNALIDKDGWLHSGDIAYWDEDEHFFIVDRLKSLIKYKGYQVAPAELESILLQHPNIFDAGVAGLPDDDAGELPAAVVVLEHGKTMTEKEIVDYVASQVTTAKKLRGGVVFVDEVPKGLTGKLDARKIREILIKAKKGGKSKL
#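 Biochemical qHTS of compounds, final roughly 60 µM downward over six points, against 10 nM purified firefly luciferase using Km concentrations of substrates (10 uM D-luciferin, 10 uM ATP) in Tris acetate pH 7.5 buffer; luminescence output.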
# ELG1 genotoxic = genotoxicity induction in ELG1-luciferase HEK293T cells; HEK293T ELG1-luciferase reporter, luminescence, 16 h; 1.3% of 330,000 active; Potency, µM (series often up to 46 µM), for the others: top-dose activity change, positive = activation, hits mostly activators; further: % of control where 0% means no effect; nearly all actives have a fitted effect of over 60% in size
#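 Quantitative HTS format in 1536-well plates. HEK293T ELG1-luciferase reporter cells receive test compound and are incubated 16 hr at 37 °C, 5% CO2; ONE-Glo added, 30 min room temperature, then luminescence read.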
# NPC1 promoter act = activators of NPC1 promoter; Huh7 NPC1 promoter luciferase reporter, 24 h; Potency, µM (doses to about 9.22 µM), without a hit: top-dose activation, most hits filed as activators; 2.4% of 320,000 active; further: % of control where 0% means no effect; nearly all actives have a fitted effect of over 60% in size
#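 Readout is luciferase luminescence, reflecting NPC1 promoter activation in stably transfected Huh7 cells after 24 h compound exposure at 37 °C in reduced-serum medium with 10% FBS.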
# Rab9 prom act = activators of Rab9 promoter; 2.8% of 320,000 active; Potency, µM (doses to about 9.22 µM), inactives show at the top dose activation, negative = inhibition, actives largely listed as activators; Huh7 Rab9 promoter-luciferase reporter, luminescence, 24 h; further: % of control where 0% means no effect; nearly all actives have a fitted effect of over 60% in size
#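 Quantitative HTS format; Huh7 Rab9-luciferase reporter cells (1500/well) receive compound 2 h post-plating, incubate 24 h at 37 °C, then get luciferase reagent for 10 min before luminescence reading.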
# ELG1 repair inh = inhibitors of ELG1-dependent DNA repair in HEK293T cells; Potency, µM (series often up to 46.1 µM), without a hit: top-dose activity change, negative = inhibition, most hits filed as inhibitors; 2.3% of 330,000 active; HEK293T ELG1-luciferase reporter, luminescence, 16 h; DNA damage induced by 5-fluorouridine; further: on the % scale 0 is the no-effect control and ±100 the full control effect; nearly all actives have a fitted effect of over 55% in size
#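 5-Fluorouridine DNA damage + compound/DMSO, 2,000 cells/well, 16 h, 37 °C/5% CO2. ONE-Glo, 30 min RT, luminescence. Readout = decrease in reporter signal.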
# SMN2 splice up = increases expression of the SMN2 splice variant; HEK293 SMN2-luciferase splicing reporter, luminescence, 30-36 h; Potency, µM (series often up to 46.1 µM), inactives show top-dose activity change, positive = activation, hits mostly activators; 2.8% of 210,000 active; AID 1458; further: % of control where 0% means no effect; nearly all actives have a fitted effect of over 55% in size
#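 qHTS luciferase splicing reporter: luminescence rises when SMN2 exon 7 is included in transfected HEK293 cells. Compound exposure lasted 30-36 h at 37C, with 4.5 mM final sodium butyrate as control, followed by a ONE-Glo read.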
# * marks the source's active call; other numbers are inactive results; ? = inconclusive; / = no result shown; [ ] = dose if it differs, or a comment. The call rests on the fitted dose curve; in most records, active means well fitted curve in the direction sought with a large enough effect; inconclusive means small, poorly fitted or top-dose-only effect, or another doubt; inactive means no such curve, though single readings can be large; an effect the other way counts as inactive or inconclusive. Potency means the concentration at half of the fitted maximal effect.
SMILES,FLuc counter,ELG1 genotoxic,NPC1 promoter act,Rab9 prom act,ELG1 repair inh,SMN2 splice up
O=C(NCC1COc2ccccc2O1)c1ccc(Cl)cc1 (configuration not stated),7.6µM*,12µM*,3.5µM*,2.5µM*,?,14µM*
COc1cccc(-c2cc3nc(-c4ccccc4)cc(=O)n3[nH]2)c1,12µM*,?,-11%,0%,?,/
COc1cc(-c2ccc3sc(-c4ccsc4)c(C#CCO)c3c2)cc(OC)c1OC,-10%,-11%,-4%,-7%,9.2µM*,/
COC(=O)c1cccc(NC(=O)/C=C/c2ccc3c(c2)OCO3)c1,1.3µM*,-8%,2.8µM*,2.5µM*,?,-94%
O=C1N[C@@H](Cc2c[nH]c3ccccc23)COC(=O)[C@@H](Cc2ccc(F)cc2)CC/C=C/C[C@@H]1CC(=O)N(CCO)Cc1ccccc1,/,-12%,/,/,21µM*,/
O=C(O)CSc1nc2sc3c(c2c(=O)n1Cc1ccccc1)CCCCC3,?,?,24%,22%,?,/
CCCCOc1ncnc2c1[nH]c1ccc(OCC)cc12,-2%,-1%,-2%,-16%,-11%,-20%
CCCC[C@@H]1CNCCN1CC1(c2ccccc2)CC1,-1%,-4%,-4%,-2%,11%,/
C=CCN(c1ccccc1OC)S(=O)(=O)c1cccc(C(=O)OCC(=O)c2c[nH]c3ccccc23)c1,-6%,-7%,-3%,-4%,23µM*,-14%
CCCC(=O)N1CCN(c2ccc(NC(=O)c3ccc([N+](=O)[O-])o3)cc2Cl)CC1,4%,-10%,-17%,-3%,?,-48%
COc1ccc(S(=O)(=O)Nc2ccc(C)c(S(=O)(=O)N3CCOCC3)c2)cc1[N+](=O)[O-],-3%,-2%,-1%,-2%,7%,/
COc1ccc(C(=O)c2ccc(N(C)C)cc2)c(OC)c1,-17%,0%,-30%,-20%,?,5%
Cc1cc(C)c(S(=O)(=O)/N=C2\C=C(Nc3ccc(C(=O)O)cc3)C(=O)c3ccccc32)c(C)c1,?,-34%,-28%,-37%,3.3µM*,/
COc1ccc(/C=N\NC(=O)c2ccc([N+](=O)[O-])c(C)c2)cc1COc1ccccc1C(N)=O,-1%,-19%,-11%,0%,?,/
O=C(Nc1ccc2snnc2c1)Nc1cccc2ccccc12,21µM*,-1%,-4%,4%,?,-8%
COc1ccc(NC(=O)n2ncc3c(C)cccc32)cc1,3µM*,?,0.089µM*,0.1µM*,?,/
CCOC(=O)c1c(SCC(=O)Nc2nccs2)nc(C)c(C)c1C,-1%,?,2.8µM*,2.5µM*,?,/
O=C(Nc1cccnc1)c1ccc(-c2ccccc2)cc1,2.4µM*,?,?,?,?,-2%
COc1ccc(Nc2nc(C)c(-c3ccccc3)s2)cc1,7.6µM*,?,?,4µM*,?,?
CCOC(=O)c1cnc2cc(-c3ccc(OCC)cc3)nn2c1-c1ccccc1,-2%,/,/,/,/,/
O=C(Nc1nc2ccccc2n1CCN1CCOCC1)c1cccc([N+](=O)[O-])c1,/,/,2%[46.1 µM],-2%[46.1 µM],/,/
Cc1cc(C)n(-c2ccc(C(=O)Nc3sccc3C(N)=O)cc2)n1,6.7µM*,?,?,?,?,13µM*
O=C(COc1ccc([N+](=O)[O-])cc1)NC(C(=O)O)C(O)c1cccc([N+](=O)[O-])c1 (configuration not stated),4%,0%,-4%,-13%,-15%,/
Cc1ccc(Nc2nnc(SC(C)C(=O)NCC3CCCO3)s2)cc1C (configuration not stated),15µM*,-2%,0%,-1%,?,/
C=CCN=c1scc(-c2ccc(F)cc2)n1/N=C/c1ccccn1,13µM*,22%,24%,?,?,400%
SMILES,FLuc counter,ELG1 genotoxic,NPC1 promoter act,Rab9 prom act,ELG1 repair inh,SMN2 splice up
CC(NS(=O)(=O)c1cccc(Cl)c1)C(=O)Nc1ccc(-c2nc3ccccc3s2)cc1 (configuration not stated),17µM*,?,?,2.8µM*,?,20µM*
O=C(COCc1cc(-c2ccc3c(c2)OCO3)on1)Nc1cccnc1Cl,?,3%,2%,2%,5%,/
Cc1ccccc1C(=O)Oc1cc(N)n(S(C)(=O)=O)n1,?,2%,4%,-8%,?,7%
O=C(O)c1ccc(-n2cc(C(=O)c3ccccc3O)cn2)cc1,15µM*,-12%,10%,12%,?,/
CCCCCCC1CC(=O)NC(=O)N1 (configuration not stated),-1%,0%,3%,-1%,1%,/
Cn1c(COc2ccccc2)nc2ccccc21,15µM*,?,4µM*,?,?,/
O=[N+]([O-])c1ccc(/C=N/Nc2nc(-c3ccccc3)c3cc(Br)ccc3n2)o1,-4%,3%,-4%,11%,-14%,-26%
CSc1cccc(NC(=O)C(=O)NCc2ccccc2)c1,3%,1%,1%,1%,11%,/
Cc1ccc2c(c1C)NC(=O)CC2c1ccc(Cl)cc1Cl (configuration not stated),-8%,/,/,/,/,4%
COc1ccc(-c2[nH]ncc2C(=O)NCc2ccccc2C)cc1,-11%,/,/,/,/,-5%
CC(C)c1ccc(/C=C2\SC(=O)N(CC(=O)NCCCn3ccnc3)C2=O)cc1,0.6µM*,?,?,3.5µM*,?,/
CC(=O)c1ccc(N2CCN(C(=O)c3cc(-c4ccc5c(c4)OCO5)nc4ccccc34)CC2)cc1,7.6µM*,-11%,6%,11%,?,?
O=C(Nc1ccc(-c2cnco2)cc1)c1ccc(Cl)cc1,-11%,?,?,30%,?,/
CC1CC(=O)Nc2ccccc2N1S(=O)(=O)c1ccc(F)cc1F (configuration not stated),0%,-1%,-4%,4%,18%,/
